Assay outcomes as filed in PubChem BioAssay.
Compounds with a hit are over-represented: about 1.9% of the library has one in this group of screens.
eIF4H FP inh: inhibitors of RNA binding by human eIF4H; inhibition, % at 35 µM; 290,000 compounds, 0.94% hits; eIF4H fluorescence polarization binding assay;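 further: calls also rest on retests at 20 µM and on dose response follow-up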
PABP polyA inh: blocks human PABP binding to poly(A) RNA | P11940 | fluorescence polarization | calls only at 35 µM | 290,000 compounds, 1% hits;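 further: calls also rest on retests at 20 µM and on dose response follow-up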
eIF4E 4G PPI: blocks eIF4E binding to eIF4G; P63073+Q04637; TR-FRET eIF4E-eIF4GI(517-606) binding, 2 h; AID 782; inhibition, % at 21.7 µM; 220,000 compounds, 0.37% hits;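 active means inhibition above about 30%, limit read from the data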;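 further: 0% = full FRET control wells and 100% = background wells lacking eIF4GI fragment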
PABP1 MLLE inh: inhibitors of microRNA-mediated deadenylation, human PABP1 MLLE binding. inhibition, % at 20 µM. 360,000 compounds, 0.36% hits. GST-MLLE / FITC-PAM2 fluorescence polarization. AID 588489; in the data active means inhibition above about 35%, passing the limit was not always enough;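 further: plate controls were DMSO wells with GST-MLLE for no effect and wells lacking GST-MLLE protein for full effect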
14-3-3 Bad PPI: disrupts binding of bovine 14-3-3 zeta to phospho-Bad peptide; inhibition, % at 21.7 µM; 220,000 compounds, 0.71% hits; AID 781; TR-FRET 14-3-3zeta/Dy647-pBad peptide displacement, 1 h;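 active means inhibition above about 70%, limit read from the data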;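 further: 0% = full 14-3-3 plus peptide FRET controls and 100% = background without 14-3-3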
* hit, by the source's call; i = inactive; ? = inconclusive; . = no result given; + = active, no number; [ ] = dose if it differs, or a comment. Unless noted, how the calls were made is not given here.

SMILES	eIF4H FP inh	PABP polyA inh	eIF4E 4G PPI	PABP1 MLLE inh	14-3-3 Bad PPI
Cc1ccc(-c2nc3ncccn3c2Nc2ccccc2C)o1	13	?	-1	-3	16
COCCn1c(CN2CCN(C)CC2)nc2c1c(=O)n(C)c(=O)n2C	-1	i	-2	0	-2
COC(=O)c1c(-c2ccccc2OC)sc2cc3c(cc12)OCO3	.	.	.	-9	.
COCc1ccc(CN2CCc3c([nH]c4ccccc34)C2CC(C)C)o1 (centres undefined)	67	+	2	-13	-11
N#CC(C#N)=Cc1cccn1-c1ccc(S(N)(=O)=O)cc1	0.5*	+	1	9	1
CN(C)S(=O)(=O)c1ccc(C(=O)OCC2CCCO2)cc1 (centres undefined)	-12	i	.	4	.
Cn1c(=Nc2ccccc2)sc2ccccc21	-6	i	13	-1	-10
Nc1cccc(C(=O)N/N=C/c2ccsc2)c1	84*	+	-1	10	-18
Nc1ccc(C(CC(=O)O)n2cccc2)cc1 (centres undefined)	67*	+	-1	13	-7
COc1cccc(NC(=O)CCNC(=O)N2CC(=O)Nc3ccccc32)c1	-6	i	.	12	.
O=C1CC(c2ccccc2)c2cc(O)ccc2O1 (centres undefined)	4	i	1	10	10
Cc1csc(NC(=O)/C=C/c2ccco2)n1	82	+	-3	-6	1
CCC(=O)Nc1ccc(SC#N)cc1C	-6	i	1	59*	-4
O=C(COC(=O)CSc1ccc2ccccc2c1)NCc1ccc2c(c1)OCO2	-4	i	7	2	-3
O=C1OC(c2ccc(F)cc2)CC1CN1CCOCC1 (centres undefined)	.	.	.	2	.
Nc1nc(C2C(=O)CCCC2=O)cs1	41	i	-3	31	71*
O=C(CSc1ccc(-c2ccco2)nn1)NCc1ccccc1	97*	+	7	32	3
CCN1CCN(c2c(/C=C3\SC(=S)N(Cc4ccco4)C3=O)c(C)c(C#N)c(=O)n2C)CC1	?	+	-5	-93	29
O=C(O)c1ccccc1NC(=O)C1CCN(S(=O)(=O)c2cccc3nsnc23)CC1	-12	i	.	-7	.
O=c1c2ccccc2nc2ccc(NCc3ccco3)nn12	43	+	8	81	0
CCN(CC)c1ccc(NC(=O)CSc2nc(C)cc(=O)[nH]2)cc1	-8	i	4	10	-2
CCOc1ccc(OCCC(=O)OCC(=O)N2CCN(S(=O)(=O)c3ccc(Cl)cc3)CC2)cc1	40	i	.	2	.
COC(=O)c1cnc(SCc2ccc(Cl)cc2)n1C	-7	i	-2	8	-9
COc1ccc(N/C(=C(/C(Cl)=C(Cl)Cl)[N+](=O)[O-])n2nnc3ccccc32)cc1	19	i	0	.	79*
CCOC(=O)N1CCC(NC(=O)c2ccc3c(c2)N(CC)CCS3)CC1	.	.	.	38*	.
SMILES	eIF4H FP inh	PABP polyA inh	eIF4E 4G PPI	PABP1 MLLE inh	14-3-3 Bad PPI
C=CCc1c(C)nc(-c2ccccc2)nc1Nc1ccccc1O	69	+	0	0	-23
CCOC(=O)C1CCN(C(=O)COC(=O)CSc2ccc([N+](=O)[O-])cc2)CC1	.	.	.	42*	.
CCCCn1c(O)c2n(c1=O)Cc1ccccc1N=C2c1ccc(OC)cc1	.	.	.	12	.
Clc1ccccc1-c1nc(-c2ccncc2)no1	8	i	6	-4	73*
CC(=O)Nc1nnc(SCc2ccc(F)cc2)s1	2	i	-11	6	-7
Nc1ccc(C(=O)CC(=O)Nc2ccc(Cl)cc2)cc1	-3	i	.	1	.
O=C(NC(=S)Nc1ccc(CN2CCOCC2)cc1)c1ccco1	-2	i	0	29	-2
CCc1nc(N2CCN(C(=O)CCl)CC2)c2c3c(sc2n1)CC(C)CC3 (centres undefined)	-6	i	.	4	.
O=C1NC(c2ccccc2)(C(F)(F)F)SC2=CCCCCN12 (centres undefined)	-2	i	-3	42*	-3
Cc1cccc(NC(=O)N2CCCC2C(=O)Nc2ccccc2)c1 (centres undefined)	2	i	-4	-5	0
CCOCC(=O)Nc1c(C(=O)N2CCN(c3ncccn3)CC2)oc2ccccc12	-6	i	.	10	.
C=CCc1c(C)nc(-c2ccccc2)nc1N/N=C(\C)c1ccc(N)cc1	-7	i	0	9	74*[fluorescence artefact?]
COC(=O)C1=C(C)NC(=O)/C1=C\c1cc(C)n(-c2ccc(F)cc2)c1C	30	i	2	5	-1
